Screening data as filed in PubChem BioAssay.
HPGD block = blocks human HPGD enzyme activity; P15428; purified HPGD, NADH fluorescence kinetic, PGE2 substrate; Potency, µM, most hits filed as inhibitors; 150,000 compounds, 4.3% hits
Target sequence (P15428 whole entry, looked up): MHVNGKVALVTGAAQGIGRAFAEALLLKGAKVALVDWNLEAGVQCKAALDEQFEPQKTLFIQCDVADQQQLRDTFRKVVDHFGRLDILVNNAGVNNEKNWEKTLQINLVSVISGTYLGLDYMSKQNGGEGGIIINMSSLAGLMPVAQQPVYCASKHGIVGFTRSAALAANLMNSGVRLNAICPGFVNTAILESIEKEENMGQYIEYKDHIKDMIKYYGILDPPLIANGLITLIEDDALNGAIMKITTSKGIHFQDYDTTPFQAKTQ
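20 nM HPGD preincubated 15 min at room temperature with compound in 50 mM Tris-HCl pH 8, 0.01% Tween 20. Started with 1 mM NAD+ and 30 uM prostaglandin E2; NADH fluorescence (360/450 nm) read 5 times over 30-s intervals, last minus first.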
Tau fluor counter = counter-screen for tau fibril formation inhibitors; tau K18 P301L Alexa594 fluorescence, heparin fibrillization; Potency, µM (series often up to 57.7 µM); 280,000 compounds, 0.93% hits; AID 1463; active means well fitted curve in the direction sought with a large enough effect; inconclusive means small, poorly fitted or top-dose-only effect, or another doubt; inactive means no such curve, though single readings can be large; an effect the other way counts as inactive or inconclusive; further: nearly all actives have a fitted effect of over 55% in size
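Human tau K18 P301L (15 uM unlabeled, 0.24 uM Alexa 594-labeled) in 100 mM sodium acetate pH 7 with 20 uM heparin, 6 hr at 37 C. ThT 30 uM added, 1 hr ambient; Alexa 594 FP and total fluorescence read at 555/632 nm.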
Tau fibril ThT = tau fibrillization inhibition (ThT binding); P10636; recombinant tau K18 P301L (four-repeat tau fragment), heparin-induced fibrillization, ThT fluorescence; Potency, µM (highest dose often 57.4 µM), usual class: inhibitors; 270,000 compounds, 2.1% hits; active means well fitted curve in the direction sought with a large enough effect; inconclusive means small, poorly fitted or top-dose-only effect, or another doubt; inactive means no such curve, though single readings can be large; an effect the other way counts as inactive or inconclusive; further: nearly all actives have a fitted effect of over 55% in size
Target sequence (P10636 561-689 P618L limits assumed): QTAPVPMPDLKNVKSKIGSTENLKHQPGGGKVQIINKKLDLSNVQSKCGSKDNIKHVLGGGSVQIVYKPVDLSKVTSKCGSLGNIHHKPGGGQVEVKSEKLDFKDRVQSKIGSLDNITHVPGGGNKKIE
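Recombinant human tau K18 fragment […] carrying P301L, 15 uM unlabeled plus 0.24 uM Alexa 594-labeled, was fibrillized with 20 uM heparin in 100 mM sodium acetate pH 7 for 6 hr at 37 C; 30 uM ThT fluorescence read after 1 hr.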
Tau FP inhib = inhibitors of human tau fibril formation; P10636; K18 P301L tau heparin fibrillization, Alexa594 FP, 6 h; Potency, µM (top dose mostly 57.7 µM), usual class: inhibitors; 280,000 compounds, 0.39% hits; AID 1468; active means well fitted curve in the direction sought with a large enough effect; inconclusive means small, poorly fitted or top-dose-only effect, or another doubt; inactive means no such curve, though single readings can be large; an effect the other way counts as inactive or inconclusive; further: nearly all actives have a fitted effect of over 55% in size
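FP of Alexa 594-tau after heparin (20 uM) induction. Substrate: human K18 P301L, 15 uM unlabeled, 0.24 uM labeled. Buffer 100 mM sodium acetate pH 7. 6 hr, 37 C.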
ALDH1A1 block = ALDH1A1 (human) enzyme inhibition | 220,000 compounds, 7.3% hits | Purified ALDH1A1, NADH fluorescence, propionaldehyde substrate | AID 1030 | P00352 | Potency, µM (top dose mostly 75.3 µM), usual class: inhibitors
JMJD2E inh = JMJD2E (human) inhibition. B2RXH2. JMJD2E catalytic domain, FDH-coupled NADH fluorescence (FDH is formaldehyde dehydrogenase). Potency, µM (doses to about 57.1 µM), hits mostly inhibitors. 230,000 compounds, 1.6% hits. AID 2147; further: nearly all actives have a fitted effect of over 50% in size
Numbers stand for hits; . = inactive; ? = inconclusive; / = no result shown; [ ] = remark or other dose. Compounds with a hit are over-represented: about 9.9% of the library has one in this group of screens. Unless noted, the call rests on the fitted dose curve; in most records, active means well fitted inhibition curve with a large enough effect (not every such curve was filed as active); inconclusive means small, poorly fitted or top-dose-only effect, or another doubt; inactive means no such curve, though single readings can be large or run the other way.

SMILES | HPGD block | Tau fluor counter | Tau fibril ThT | Tau FP inhib | ALDH1A1 block | JMJD2E inh
CC(=O)Oc1ccc(N(C(C)=O)S(=O)(=O)c2cccs2)c2ccccc12 | . | ? | ? | . | 5.01µM | .
COC(=O)c1ccc(S(=O)(=O)NCCSc2nnc3c4ccccc4n(C)c3n2)cc1 | ? | . | ? | . | 15.8µM | .
Cc1cc([N+](=O)[O-])cc2c1NC(=O)C2(O)N1CCCCCC1 (stereo unspecified) | . | . | . | . | 22µM | .
O=C(Nc1ccc(C2CC2(Cl)Cl)cc1)c1ccccc1Br (stereo unspecified) | 15.8µM | . | . | . | . | .
Cc1ccc(NC2c3ccccc3C(=O)N2CCN2CCOCC2)cc1 (stereo unspecified) | . | . | . | . | 1µM | .
CC(C)(C)c1ccc(-n2nc(C#N)c(Cl)cc2=O)cc1 | / | . | ? | . | 13µM | ?
O=[N+]([O-])c1ccc(Cl)c(/C=N/N2CCN(c3ccccc3)CC2)c1 | . | ? | ? | . | . | .
CC1CCCC(C)N1C(=O)Cn1c(SCC(=O)Nc2ccc3c(c2)OCO3)nc2ccccc21 (stereo unspecified) | . | . | . | . | 5µM | .
COc1ccc(Nc2nc3ccc(OC)cc3s2)cc1 | / | 14.1µM[quencher] | 12.6µM | . | . | .
CCc1nnc(NC(=O)/C=C/c2cccs2)s1 | / | . | . | . | . | .
CN1CCc2cc(NC(=O)Nc3cccnc3)ccc21 | . | ? | ? | ? | . | .
CCOC(=O)N1CCc2c(sc(NC(=O)CN3CCN(C)CC3)c2C(=O)Nc2ccccc2)C1 | / | . | . | . | 14µM | .
Cc1ccc(C(=O)CNc2ccc(C)c(Cl)c2)cc1 | . | . | . | . | 10µM | .
COc1ccccc1NC(=O)C1=C(C)Nc2nc(SCc3ccccc3Cl)nn2C1c1ccncc1 (stereo unspecified) | / | . | . | . | / | /
CCOC(=O)c1c(-c2ccc(C)cc2)csc1NC(=O)c1cc(-c2ccc(OC)cc2)on1 | / | . | . | . | / | /
Cc1nnc(SCc2cc(=O)c3ccccc3[nH]2)s1 | / | . | . | . | / | /
COc1ccc(OC)c(Nc2nc(-c3sc(N)nc3C)cs2)c1 | . | 14µM[quencher] | 11µM | . | ? | .
COc1ccc(/C=N/NC(=O)C2C(=O)NCC2c2ccccc2)c(OC)c1 (stereo unspecified) | . | . | . | . | . | .
CCOC(=O)C1=C(C)N(c2ccc(OC)cc2)C(=O)/C1=C\c1cccs1 | . | . | ? | ? | . | .
c1cc2c3c(cccc3c1)NC1(CCC3(CC1)Nc1cccc4cccc(c14)N3)N2 | / | 12.6µM[quencher] | 15.8µM | . | ? | ?
CCC(=O)Nc1nc2c(OC)ccc(OC)c2s1 | . | . | . | . | . | .
c1ccc(C2=NN[C@@H]3c4ccccc4-c4ccccc4N3C2)cc1 | . | / | / | / | ? | /
O=C(COc1cccnc1[N+](=O)[O-])N1N=C(c2ccc(Cl)cc2)CC1c1ccco1 (stereo unspecified) | / | . | ? | . | 13µM | .
Cc1ccc(N2NC(=O)/C(=C/c3ccc(-c4ccc(Cl)c(C(=O)O)c4)o3)C2=O)cc1C | / | . | ? | . | ? | .
Cc1cccc(C(=O)n2c(=S)nc3cc(C)ccn32)c1 | / | . | ? | ? | ? | .
SMILES | HPGD block | Tau fluor counter | Tau fibril ThT | Tau FP inhib | ALDH1A1 block | JMJD2E inh
COc1ccc(Oc2cn[nH]c2-c2ccc(O)cc2O)cc1 | . | ? | . | ? | . | .
Cc1ccccc1Cn1c(CN2CCc3ccccc3C2)nc2c1c(=O)n(C)c(=O)n2C | . | . | . | . | 32µM | ?
O=C(c1ccc(Cl)c([N+](=O)[O-])c1)N1CCN(c2ccccn2)CC1 | . | . | . | . | 10µM | .
COc1ccc(NS(=O)(=O)c2cc(-c3nnnn3C)ccc2OC)cc1 | . | . | . | . | 0.794µM | .
Cc1ccc(SCCc2ccc(C)nc2)cc1 | / | . | . | . | . | .
Cc1cccc(NC(=O)C(c2ccccc2Cl)N2CCOCC2)c1 (stereo unspecified) | / | . | . | . | 25.1µM | .
CC(=O)Nc1csc2ccccc12 | / | . | . | . | . | .
O=[N+]([O-])c1cnc(N2CCCCC2)c([N+](=O)[O-])c1 | . | . | . | . | 17.8µM | .
CCN1C(=O)c2cccc3c(NC(=O)c4cccc(N5C(=O)CCC5=O)c4)ccc1c23 | . | . | ? | . | 2µM | .
O=C(CSc1nc2ccccc2s1)Nc1ccc2c(c1)oc1ccccc12 | . | . | . | . | 25µM | .
COc1cc(OC)c2c(c1)OC(c1ccc(OC)c(OC)c1)C(O)C2=O (stereo unspecified) | . | . | . | . | ? | .
O=C1/C(=C/c2ccccc2)Nc2ccccc21 | 18µM | . | 13µM | . | . | .
Cc1noc(NS(=O)(=O)c2ccc(NC(=O)COc3ccccc3Br)cc2)c1C | / | . | . | . | / | /
CCCc1cc(=O)[nH]c(Nc2cc(Cl)cc(Cl)c2)n1 | / | ? | . | 11.2µM | / | /
O=C(N=C1c2ccccc2CN1c1ccc(F)c(F)c1)c1cccnc1 | / | . | . | . | 14µM | .
O=C(COC(=O)CC12CC3CC(CC(C3)C1)C2)Nc1cccnc1Cl | / | . | . | . | . | .
S=c1[nH]nc(C2CCCCC2)n1/N=C/c1ccc(Br)s1 | 5.01µM | . | . | . | . | .
CCN(CC)c1nc2ccccc2c(N)c1-c1ccccc1 | ? | . | . | . | 14µM | .
Cc1cccc(C)c1OCCCn1c(CCNC(=O)C2CCCCC2)nc2ccccc21 | / | . | ? | . | / | /
Cn1c(SCC(=O)Nc2ccc3nc(SCC(=O)N4CCCC4)sc3c2)nnc1-c1ccccc1 | 3.98µM | . | ? | . | 22.4µM | .
O=C(CCNc1cccc(F)c1)c1cccc([N+](=O)[O-])c1 | / | ? | ? | . | 0.63µM | .
O=C1COc2ccc(C(=O)COC(=O)c3ccc4ccccc4n3)cc2N1 | . | . | ? | . | . | .
O=C(/C=C/c1ccc(Br)o1)Nc1nnc(C2CC2)s1 | / | . | . | . | . | .
C=CCSc1nc2c(c(=O)[nH]c(=O)n2C)n1C(C)C | 17.8µM | . | . | . | 3.16µM | .
CC(Sc1ccccc1)C(=O)NN=C1CCN(C)CC1 (stereo unspecified) | / | . | . | . | ? | .
CSCCC(NC(=O)COc1ccccc1)C(=O)O (stereo unspecified) | / | . | . | . | . | .
COc1ccccc1NCCC(=O)OCC(=O)NC1CCCCCC1 | . | . | . | . | . | .
CCC(C(=O)N1CCN(c2ccccc2)CC1)n1nc(C)c2sc3ccccc3c2c1=O (stereo unspecified) | / | . | . | . | / | /
